Screen size: about 370,000 compounds; about 1,100 (0.3%) were called active. Inconclusive results (about 1%) are left out. The call rests on the fitted dose curve; in most records, active means well fitted activation curve with a large enough effect; inconclusive means small, poorly fitted or top-dose-only effect; inactive means flat fitted curve, though single readings scatter. This excerpt belongs to a sample that is enriched for actives.
target: Relaxin receptor 1 (Homo sapiens) (UniProt Q9HBX9); assay: qHTS Assay for Agonists of the Relaxin Receptor RXFP1; conditions: HEK293T-RXFP1 cAMP TR-FRET, 30 min; series mostly up to 57.5 µM; activation: at the top concentration; further: nearly all actives have a fitted effect of over 60% in size
Sequence (Q9HBX9 whole entry, looked up): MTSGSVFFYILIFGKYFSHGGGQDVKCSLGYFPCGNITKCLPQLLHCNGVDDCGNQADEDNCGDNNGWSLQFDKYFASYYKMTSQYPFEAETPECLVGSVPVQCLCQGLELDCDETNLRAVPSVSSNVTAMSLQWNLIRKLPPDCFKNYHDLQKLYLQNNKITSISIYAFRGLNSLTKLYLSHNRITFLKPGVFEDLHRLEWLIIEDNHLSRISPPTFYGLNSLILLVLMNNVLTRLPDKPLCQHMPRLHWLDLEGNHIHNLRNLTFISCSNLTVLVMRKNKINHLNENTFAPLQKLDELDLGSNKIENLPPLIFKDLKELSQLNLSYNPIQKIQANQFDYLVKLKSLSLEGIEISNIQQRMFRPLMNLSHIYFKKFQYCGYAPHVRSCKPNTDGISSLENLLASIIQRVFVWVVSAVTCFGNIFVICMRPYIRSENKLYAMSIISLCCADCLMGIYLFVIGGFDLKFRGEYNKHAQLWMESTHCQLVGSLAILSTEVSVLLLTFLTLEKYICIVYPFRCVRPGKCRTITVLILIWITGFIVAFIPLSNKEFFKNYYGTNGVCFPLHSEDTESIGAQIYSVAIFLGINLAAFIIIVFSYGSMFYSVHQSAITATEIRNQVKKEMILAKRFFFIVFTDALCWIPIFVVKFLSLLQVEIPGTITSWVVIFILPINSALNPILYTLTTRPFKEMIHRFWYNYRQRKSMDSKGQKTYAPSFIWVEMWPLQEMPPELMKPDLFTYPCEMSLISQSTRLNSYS
Excerpt: NIH Chemical Genomics Center [NCGC] NIH Molecular Libraries Probe Production Centers Network [MLPCN] MLPCN Grant: R03 MH085705-01A1 Assay Submitter (PI): Alexander Agoulnik NCGC Assay Overview: The relaxin hormone is involved in the variety of biological functions in normal tissues and diseases. The role of relaxin is well-established in female reproduction and parturition, mammary gland and endometrial development, maintenance of myometrial quiescence during pregnancy. Relaxin signaling through its G protein-coupled receptor (GPCR) RXFP1 results in ECM remodeling through regulation of collagen deposition, cell invasiveness, proliferation and overall tissue homeostasis. […] Recombinant human relaxin (rhRlx) is currently being tested in clinical trials as a protective agent in congestive heart failure, in treating severe preeclampsia, and as an anti-fibrotic agent in systemic sclerosis. Upon relaxin binding RXFP1 activation leads to the activation of adenylate cyclase (AC) via Gs. cAMP will activate PKA, which phosphorylates many signaling proteins. Thus, detection of cAMP increase is an easy and reliable indication of relaxin receptor activation. To screen for agonists of the relaxin receptor, a HEK293T cell line stably transfected with RXFP1 was used. RXFP1 activation was assayed by changes in cAMP levels as detected with a time-resolved fluorescence energy transfer (TR-FRET) cAMP detection kit.
NCGC Assay Protocol Summary: This is a cell-based assay for cAMP second messenger response to screen for agonists of the RXFP1 receptor. The assay was conducted in the presence of a PDE4 inhibitor (Ro 20174). The cells were lysed and the cAMP levels were measured with a TR-FRET cAMP kit. Presence of cAMP in the cell lysate disrupts binding between the cryptate-labeled anti-cAMP and d2-labeled cAMP pair, leading to a decrease in the TR-FRET signal. Data were normalized to the controls for basal activity (buffer only) and 100% activity (29 nM porcine relaxin). The EC50 values were determined from concentration-response data modeled with the standard Hill equation 1536-well assay protocol for the HEK293 RXFP1 cAMP assay: (1) Add 3 ul HEK293 RXFP1 cell culture. 2000 cells/well in DMEM/F12, 10% FBS, 1x Pen/Strep (dispensed offline with MultiDrop Combi). (2) Incubate 16-24 hr at 37C, 5% CO2. (3) Add 1 ul 400uM Ro20174 in DPBS, 0.05% BSA, 0.005% Tween 20. (3) Add 23 nl compounds in DMSO solution. Final concentration was 0.5 - 58 uM. (4) Incubate 30 min at 37C, 5% CO2. (5) Add 1 ul cAMP-d2 in lysis buffer (HTRF cAMP HiRange kit, CisBio). (6) Add 1 ul anti-cAMP antibody-cryptate in lysis buffer (HTRF cAMP HiRange kit, CisBio). (7) Incubate 30 min at room temperature. (6) Detect the assay plate in a ViewLux plate reader (PerkinElmer) with Ex=320 nm, Em1=615 nm and Em2=665 nm. Keywords: relaxin, RXFP1, RXFP2, G-protein coupled receptor, cAMP, agonist, high throughput screening, MLSMR, MLSCN, NIH Roadmap, qHTS and NCGC
On the % scale 0 is the no-effect control and ±100 the full control effect; potency means the concentration at half of the fitted maximal effect.

activation, inactive:
COc1cccc(C2C(C(=O)Nc3ccc(C)cc3C)=C(C)Nc3c(C(=O)Nc4ccccc4)cnn32)c1 (stereo not drawn) -1.61%
COc1ccc(-c2nc3c(c(SCC(=O)Nc4ccc(C(=O)O)cc4)n2)Cc2ccccc2O3)cc1 21.7%
Cc1cc(C)cc(NC(=O)Cn2nc(N3CCN(c4ccccc4)CC3)ccc2=O)c1 0.0868%
COc1ccc(S(=O)(=O)Nc2cc3c(C(=O)OC(C)C)c(C)oc3c3ccccc23)cc1 1.2%
CC(C)(C)c1ccc(C(=O)NCC(c2ccco2)S(=O)(=O)c2ccc(F)cc2)cc1 (stereo not drawn) 1.03%
Cc1cnc(NC(=O)Cn2cnc3c2c(=O)n(C)c(=O)n3C)s1 15.8%
COc1ccccc1-c1nnc(SCC(N)=O)o1 11.1%
CC(C)(C)c1ccc(OCC(=O)N2CCC(c3nc4ccccc4s3)CC2)cc1 -0.849%
O=C(c1ccc2c(c1)N(Cc1ccccc1)C(=O)c1ccccc1S2(=O)=O)N1CCC(Cc2ccccc2)CC1 0.856%
Cc1ccccc1NC(=O)c1cc2c([nH]c1=O)CC(C)(C)CC2=O 19%
O=C(c1ccc(C(F)(F)F)cc1)N1CCC(c2nc(-c3ccc(S(=O)(=O)N4CCCC4)cc3)no2)CC1 -4.31%
COc1ccc(S(=O)(=O)N2CCOCC2)cc1NC(=O)Cc1c(F)cccc1Cl -0.855%
COC(=O)c1ccccc1NC(=O)C(Cc1ccccc1)N1Cc2ccccc2C1=O (stereo not drawn) 4.06%
CC(C)(C)OC(=O)N1CCC(c2c(C(=O)N3CCN(c4cccc(Cl)c4)CC3)cnn2-c2cccc(Cl)c2)CC1 2.09%
COC(=O)c1ccccc1NC(=O)c1ccc(COc2ccccc2Cl)o1 2.52%
O=C(CCn1c(=O)c2sccc2n(Cc2ccc(F)cc2)c1=O)NCc1ccc2c(c1)OCO2 13.4%
CCN(C(=O)c1sc2cc(OC)ccc2c1Cl)c1ccccc1 1.04%
COc1cccc(CNC(=O)Cn2ncn3c(cc4ccccc43)c2=O)c1 4.71%
Cn1c(=O)c2c(ncn2CC(=O)N2CCN(c3ccccc3)CC2)n(C)c1=O 5.92%
Cn1nnnc1SCCNCc1ccc(Cl)c(Cl)c1 6.77%
O=C(Nc1ccc(Br)cc1)c1ccc(Br)c(S(=O)(=O)NCc2ccccc2)c1 2.11%
CCC(C)c1ccc2oc(-c3ccc(NC(=O)c4cc5ccccc5o4)cc3)nc2c1 (stereo not drawn) 13.4%
CCCSc1ncc(Cl)c(C(=O)Nc2c(C(=O)Nc3ccccc3)oc3ccccc23)n1 1.04%
Cc1cccc2nc(CSc3nc4[nH]ncc4c(=O)n3-c3cccc(Cl)c3)cc(=O)n12 0.541%
O=c1cc(-c2ccccc2)n2c(SCc3ccccc3)nnc2[nH]1 6.6%
CCCCNC(=O)CSc1nc2cc3c(cc2c(=O)n1CCCCCC(=O)NCc1ccc2c(c1)OCO2)OCO3 0.833%
CCCn1c(NCc2ccccc2F)nc2ccccc21 1.98%
CC(C)CCSc1ncnc2c1oc1nc3c(cc12)COC(C)(C)C3 3.1%
CCOC(=O)c1ccc(N2C(=O)c3[nH]nc(-c4ccccc4)c3C2c2ccc(C(C)C)cc2)cc1 (stereo not drawn) 1.54%
Cc1ccccc1NC(=O)Cn1c(=O)n(CCCCC(=O)NCc2ccccc2Cl)c(=O)c2ccccc21 -0.36%
COc1ccc(C(=O)COC(=O)c2nn(C)c(=O)c3ccccc23)c(OC)c1 2.52%
CCOc1cccc2sc(N3CCN(C(=O)C4CC4)CC3)nc12 2.27%
O=C(Nc1ccc2nc(SCC(=O)N3CCCc4ccccc43)sc2c1)c1ccc(Cl)cc1 -0.685%
COc1ccc(Br)cc1CNC(=O)c1cc(=O)[nH]c2ccc(S(=O)(=O)N3CCCC3)cc12 2.91%
O=C(Cn1nc(Cc2cccnc2)c2ccccc2c1=O)N1CCN(c2ccccc2F)CC1 1.65%
Fc1ccc(-c2nn(-c3ccccc3Cl)c3c2cnc2ccccc23)cc1 1.05%
O=c1c2sccc2nc(SCc2cc(=O)n3ccccc3n2)n1-c1ccc(Br)cc1 3.4%
Cc1cc(NS(=O)(=O)c2ccc(NC(=O)c3ccccc3C)cc2)nc(C)n1 0.704%
CCCN1C(=O)C(O)(CC(=O)c2ccc(CC)cc2)c2cc(Br)ccc21 (stereo not drawn) 0.237%
O=C(CSc1ncnc2scc(-c3ccccc3)c12)NCc1ccc2c(c1)OCO2 3.7%
COc1ccc(Cn2ccnc2SCC(=O)Nc2ccc3c(c2)OCO3)cc1 0.543%
CCOC(=O)c1ccc(CSc2nnc3cc(C)c4ccccc4n23)cc1 -0.266%
COc1ccc(Cc2nc3ccc(C(=O)NCc4ccc(OC)cc4OC)cc3o2)cc1 -1.3%
O=C(CSCc1cnn(-c2ccccc2)c1-n1cccc1)NCc1ccc(Cl)cc1 0.103%
COc1ccc(-c2cn3c(n2)sc2cc(C(=O)Nc4ccc(F)cc4)ccc23)cc1 6.49%

Potency, active:
CCOC(=O)CNC(=O)CSc1ccc2nnc(-c3cccnc3)n2n1 17.8 µM
CCc1ccc(-n2c(SCc3cc(=O)n4cc(Br)ccc4n3)nc3[nH]ncc3c2=O)cc1 20 µM
Cc1cc2c(cc3c(SCc4cccc(Cl)c4)nnc(C)n32)o1 22.4 µM
